# High-throughput results (PubChem)
# EPAC2 agonist = qHTS for Agonist of cAMP-regulated guanine nucleotide exchange factor 4 (EPAC2): primary screen | Rap guanine nucleotide exchange factor 4 (Homo sapiens), Q8WZA2 | 0.079% of 360,000 active | Potency, µM (top dose mostly 154 µM), without a hit: at the highest dose activation, actives largely listed as activators | EPAC2 activation, biochemical qHTS; response scale: 100% = 6.5 mM cAMP response; also: nearly all actives have a fitted effect of over 50% in size
#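 In this primary screen, activation is scored as increased exchange of BODIPY-GDP from Rap1B by 100 nM EPAC2, with 50 uM GDP as competitor. Signal is normalized to the 6.5 mM cAMP agonist control.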
# EPAC1 ag = qHTS for Agonist of cAMP-regulated guanine nucleotide exchange factor 3 (EPAC1): primary screen; Rap guanine nucleotide exchange factor 3 (Homo sapiens), O95398; EPAC1 agonist qHTS, biochemical assay; response scale: 100% = response to 6.5 mM cAMP; Potency, µM (doses to about 154 µM), without a hit: top-dose activation, usual class: activators; 0.073% of 360,000 active; also: nearly all actives have a fitted effect of over 60% in size
# Target sequence (O95398 whole entry, looked up): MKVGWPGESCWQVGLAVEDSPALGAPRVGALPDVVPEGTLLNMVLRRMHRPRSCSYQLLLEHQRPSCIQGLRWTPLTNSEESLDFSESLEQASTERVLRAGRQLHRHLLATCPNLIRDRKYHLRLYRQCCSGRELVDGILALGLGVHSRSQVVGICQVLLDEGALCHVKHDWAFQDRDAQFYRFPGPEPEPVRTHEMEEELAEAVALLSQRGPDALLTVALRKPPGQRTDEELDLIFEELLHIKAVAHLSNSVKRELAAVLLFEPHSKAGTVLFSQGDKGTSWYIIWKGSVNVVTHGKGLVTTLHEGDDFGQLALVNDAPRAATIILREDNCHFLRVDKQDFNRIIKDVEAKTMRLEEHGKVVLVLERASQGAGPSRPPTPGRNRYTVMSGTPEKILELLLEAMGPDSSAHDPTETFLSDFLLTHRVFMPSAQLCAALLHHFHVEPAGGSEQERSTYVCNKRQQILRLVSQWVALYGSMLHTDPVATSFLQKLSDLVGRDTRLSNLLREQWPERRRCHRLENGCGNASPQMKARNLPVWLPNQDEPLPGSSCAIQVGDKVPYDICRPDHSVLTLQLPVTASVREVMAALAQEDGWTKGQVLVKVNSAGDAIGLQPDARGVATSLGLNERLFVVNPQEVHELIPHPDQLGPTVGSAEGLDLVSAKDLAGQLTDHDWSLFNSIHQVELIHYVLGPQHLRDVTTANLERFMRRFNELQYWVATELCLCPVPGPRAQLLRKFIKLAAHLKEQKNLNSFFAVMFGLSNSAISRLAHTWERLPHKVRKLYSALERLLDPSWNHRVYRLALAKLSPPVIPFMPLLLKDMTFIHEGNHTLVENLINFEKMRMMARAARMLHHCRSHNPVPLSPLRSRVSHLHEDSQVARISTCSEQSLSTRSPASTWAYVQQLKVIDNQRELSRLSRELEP
#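 Read-out is the fluorescence drop as BODIPY-GDP leaves Rap1B (480 nm excitation, 540 nm emission), recorded every 5 minutes over 30 minutes. Reactions held 100 nM EPAC1, 250 nM Rap1B–BODIPY-GDP and 50 uM GDP, with 6.5 mM cAMP setting full activation.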
# ERG Ets-DNA blk = qHTS for Small Molecule Inhibitors of the ERG Ets/DNA interaction. Transcriptional regulator ERG (Homo sapiens), P11308. fluorescence polarization, His-ERG Ets domain / labelled DNA. Potency, µM (titrated, usually from 76.9 µM), inactives show at the top dose FP activity, negative = inhibition, hits mostly inhibitors. 0.028% of 370,000 active; active = well fitted inhibition curve with a large enough effect in the polarisation, with a control signal flat; inconclusive = small, poorly fitted or top-dose-only effect, or effect the other way, or a change in a side signal; inactive = no such curve, though single readings can be large or run the other way; the % refers to the polarisation;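 also: polarization taken with two DNA probes labelled with fluorescein and Texas red; % of control where 0% means no effect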
#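 His-tagged ERG Ets domain (1 uM in the protein solution; 300mM KCl, 50mM Tris-HCl, 1mM EDTA, 1mM DTT, pH 7.5) received compound, then a probe mix of 5 nM fluorescein-DNA and 100nM Texas-615-DNA. Fluorescence polarization was read for both dyes.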
# TDP1 block = qHTS Assay for Inhibitors of Tyrosyl-DNA Phosphodiesterase (TDP1); 0.28% of 350,000 active; recombinant TDP1, AlphaScreen DNA substrate cleavage; Potency, µM (doses to about 130 µM), inactives show at the highest dose activity change, negative = inhibition, hits mostly inhibitors; Tyrosyl-DNA phosphodiesterase 1 (Homo sapiens), Q9NUW8; also: % is scaled to controls: 0 for no effect and ±100 for the full control effect; nearly all actives have a fitted effect of over 40% in size
#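 AlphaScreen read-out: signal falls as enzyme removes the 3' tyrosine-FITC from a 5'-biotinylated DNA oligo (15 nM, 5 min, RT). Enzyme was E. coli-made recombinant Tdp1 at 1 nM, exposed to compound for 15 min beforehand; beads 10 ug/ml, 10 min.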
# EPAC1 antagonist = qHTS for Antagonist of cAMP-regulated guanine nucleotide exchange factor 3 (EPAC1): primary screen; Rap guanine nucleotide exchange factor 3 (Homo sapiens), O95398; EPAC1 GEF assay, Rap1b-BODIPY-GDP exchange fluorescence; Potency, µM (titrated, usually from 115 µM), for the others: at the top dose activity change, negative = inhibition, actives largely listed as inhibitors; 0.14% of 360,000 active; AID 720709, 2013;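 also: plate controls were vehicle for no effect and positive control for full effect; nearly all actives have a fitted effect of over 50% in size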
# EPAC2 antagonist = qHTS for Antagonist of cAMP-regulated guanine nucleotide exchange factor 2 (EPAC2): primary screen | Potency, µM (titrated, usually from 114 µM), for inactives: at the top dose activity, negative = inhibition, hits mostly inhibitors | EPAC2 GEF exchange of Rap1B-BODIPY-GDP, fluorescence | 0.18% of 360,000 active | AID 720708, 2013; also: % is scaled to controls: 0 for no effect and ±100 for the full control effect; nearly all actives have a fitted effect of over 45% in size
# * = called active by the depositor; ? = inconclusive; . = no result shown; [ ] = remark or other dose. A selection: hits, their analogues and other compounds. The true share with any hit is near 0.54%. Unless noted, calls follow the shape of the dose curve; as a rule, active = well fitted curve in the direction sought with a large enough effect; inconclusive = small, poorly fitted or top-dose-only effect, or another doubt; inactive = no such curve, though single readings can be large; an effect the other way counts as inactive or inconclusive. Potency is read from the fitted curve at half-maximal effect.
SMILES,EPAC2 agonist,EPAC1 ag,ERG Ets-DNA blk,TDP1 block,EPAC1 antagonist,EPAC2 antagonist
N#Cc1nc(NCC(F)F)c2ncn(-c3cccc(Cl)c3)c2n1,.,.,.,-1.7%,.,.
COc1cccc(Cn2ncc3c4sc(SC)cc4n(C)c3c2=O)c1,.,.,.,0.3%,.,.
Cc1ccsc1CNc1ncnc2ccc(-c3ccc4c(c3)OCO4)cc12,.,.,.,3.4%,.,.
CC(C)(C)CNC(=O)c1cccc2c1C(=O)c1ccc(-c3cc4ccccc4o3)cc1S2(=O)=O,100µM*,-5.6%,-7.1%,0.8%,?,-17.5%
CCOc1cc(-c2ccc3c(c2)OCO3)cc(=[O+]CC)c2c(C)oc(C)c12,.,.,.,1.2%,.,.
CCCN1CNc2c(c(=O)[nH]c(=S)n2CCc2cccc(Cl)c2)C1,.,.,.,-0.5%,.,.
Cc1ccc(O)c(C(=O)c2cc(C#N)c(=O)n(-c3nccs3)c2)c1,112µM*,39.8µM*,16.0%,2.7%,58.4%,177.8%
COc1ccc(-n2c(C)cc(C(=O)CCl)c2C)cc1,10.6%,8.0%,-4.3%,5.8%,-29.5%,7.94µM*
O=C(NC1CC1)c1cc(-c2ccco2)nc2ccccc12,-9.4%,1.6%,-5.2%,4.47µM*,?,2.5%
Cc1cc(C=O)c(C)n1-c1cccc(C(=O)O)c1,-1.2%,-9.1%,-4.1%,5.01µM*,-7.7%,6.6%
COc1ccc2cc(C(C)C(=O)OC(C)C)ccc2c1 (configuration not stated),17.9%,-23.9%,-0.1%,79.4µM*,-14.5%,?
O=C(O)c1ccccc1OC1=NS(=O)(=O)c2ccccc21,.,.,.,2.2%,.,.
Cc1cc2c(s1)c1cnn(Cc3ccc(C(F)(F)F)cc3)c(=O)c1n2C,.,.,.,-4.4%,.,.
COc1ccc(/C=C2\SC(=O)N(CCCC(=O)Nc3ccc(C(=O)O)cc3)C2=O)cc1OC,-2.9%,-2.9%,-0.1%,1.2%,-2.4%,6.6%
O=C1NC(=O)C(Cc2ccc(OCCN3COc4ccccc4C3=O)cc2)S1 (configuration not stated),.,.,.,10.2%,.,.
COc1ccc(OCc2cc(C(=O)O)c(C)o2)cc1,.,.,.,14.1µM*,.,.
CN1CC=C2C(C#N)=C(N)C(C#N)(C#N)[C@H](c3cccc(Cl)c3)C2C1 (some centres not stated),?,?,-2.0%,0.0%,18.5%,-15.7%
CCOc1ccc(OCCC(=O)OCC(=O)N2CCN(S(=O)(=O)c3ccc(Cl)cc3)CC2)cc1,2.0%,7.5%,-13.2%,25.1µM*,?,0.4%
Cc1nc(NC(=O)COC(=O)/C=C/c2ccco2)c(Cl)cc1Cl,0.0%,-2.7%,0.1%,.,-2.7%,9.9%
CN(C)c1cc(Cl)c2nonc2c1N,2.0%,9.9%,4.0%,5.5%,50.1µM*,-1.3%
COc1cccc(C2c3[nH]c4ccccc4c3CCN2Cc2ncc[nH]2)c1 (configuration not stated),6.8%,6.1%,7.1%,10.8%,-3.8%,50.1µM*
COc1ccc(N(C(=O)c2snc(C(N)=O)c2N)C(C(=O)NC2CCCC2)c2cccs2)cc1OC (configuration not stated),2.7%,-14.0%,-3.0%,2.6%[0.0935 µM],50.1µM*,-15.7%
CCC(C(=O)Nc1ccccc1N1CCCC1)c1ccccc1 (configuration not stated),-5.6%,-1.4%,9.7%,5.2%,-3.6%,5.1%
O=S(=O)(c1ccc(Br)cc1Cl)N1CCN(CCO)CC1,-0.6%,-6.4%,17.8%,5.3%,-1.0%,5.4%
O=C1NN(c2ccccc2)C(=O)/C1=C/c1ccc(Sc2cccc3ccccc23)o1,-13.4%,-5.0%,8.2%,8.0%,56.2µM*,4.8%
SMILES,EPAC2 agonist,EPAC1 ag,ERG Ets-DNA blk,TDP1 block,EPAC1 antagonist,EPAC2 antagonist
COc1cccc(C2c3c(ncn(-c4cccc(C)c4)c3=N)Oc3ccc4ccccc4c32)c1 (configuration not stated),.,.,.,4.2%,.,.
CCCN1CCc2c(sc(NC(=O)c3ccc(S(=O)(=O)N(C)c4ccccc4)cc3)c2C(N)=O)C1,112µM*,18.7%,17.2%,5.0%,5.4%,0.4%
COc1ccccc1CCC(=O)OCC(=O)Nc1cc(C)nn1-c1ccccc1,5.8%,100µM*,-3.9%,.,-11.3%,1.8%
COc1ccc(NC(=O)CSc2nc(-c3ccco3)nc3cc(=O)[nH]n23)cc1,.,.,-5.8%,.,.,.
NS(=O)(=O)c1ccc(CCNS(=O)(=O)c2ccccc2)cc1,-3.6%,0.7%,12.3%,3.1%,-20.2%,-4.6%
COc1ccc(C2Nc3ccc(Cl)cc3C(=O)N2Cc2ccccc2)cc1COc1ccc(NC(C)=O)cc1 (configuration not stated),.,.,.,-13.6%,.,.
CN(C)S(=O)(=O)c1ccc(Cl)c(NC(=O)COC(=O)/C=C/c2ccco2)c1,-4.0%,-8.5%,13.4%,50.1µM*,-5.7%,16.8%
Cc1cccc(NC(=O)C(=O)NNC(=O)c2ccc(C(C)(C)C)cc2)c1,-9.5%,-18.8%,-3.2%,.,?,53.1%
O=C(Cc1ccc(Cl)cc1)SCc1ccccc1,4.0%,-10.5%,-12.4%,31.6µM*,-8.9%,8.0%
C=CCOc1ccccc1CN(C(=O)CCl)c1ccc2c(c1)OCO2,10.5%,-13.7%,0.1%,3.0%,-19.1%,12.6µM*
Cc1ccccc1NS(=O)(=O)c1ccc(OCCNS(C)(=O)=O)cc1,-0.3%,-1.3%,7.08µM*,2.8%,4.4%,11.3%
COc1cccc(CNC(=O)[C@@H]2CCCN2C(=O)[C@@H]2CCCN2S(=O)(=O)c2ccc(OC)c(C)c2)c1,-3.2%,-17.1%,.,.,1.3%,-7.9%
Cc1c(N2C(=O)c3ccc4c5c(ccc(c35)C2=O)CC4)c(=O)n(-c2ccccc2)n1C,1.3%,2.9%,-0.2%,17.8µM*,-12.6%,-4.7%[57.1 µM]
CCC(C(=O)NC1CCCC1)N(C(=O)c1snc(C(N)=O)c1N)c1ccc(OC)c(OC)c1 (configuration not stated),4.4%,12.1%,6.5%,9.5%,4.2%,-4.7%
COC(=O)c1c(NC(=O)COC(=O)[C@@H](NS(=O)(=O)c2cccc(Cl)c2)C(C)C)sc2c1CCC2,0.7%,-8.8%,-1.6%,8.1%,0.2%,2.6%
O=C1S/C(=C\c2ccc(O)c([N+](=O)[O-])c2)C(=O)N1c1ccccc1Cl,5.0%,-21.6%,-3.3%,2.4%,56.2µM*,?
Cc1ccccc1-c1cncnc1NCCN1CCOCC1,.,.,.,35.5µM*,.,.
